# Hits are enriched below; roughly 2.2% of the tested compounds scored in any of these assays.
# FMDV inh = High Throughput Screening for Foot and Mouth Disease Virus Antivirals. Potency, µM (series often up to 57.9 µM), for inactives: top-dose activity change, negative = inhibition, most hits filed as inhibitors. FMDV antiviral cell-based qHTS. AID 1159524, 2015. hit rate 1.2% among 410,000; calls by dose curve; tested in HEK293T cells; also: read-out not given here; nearly all actives have a fitted effect of over 45% in size
# FBPA Giardia inh = qHTS Assay for Inhibitors of Fructose-1,6-bisphosphate Aldolase from Giardia Lamblia | AID 2451, 2010 | A8B2U2 | Potency, µM (highest dose often 59.6 µM), inactives show at the highest dose activity, negative = inhibition, actives largely listed as inhibitors | hit rate 0.71% among 290,000 | purified Giardia FBPA; active = well fitted inhibition curve with a large enough effect; inconclusive = small, poorly fitted or top-dose-only effect, or effect the other way; also: nearly all actives have a fitted effect of over 55% in size
# Target sequence (A8B2U2 whole entry, looked up): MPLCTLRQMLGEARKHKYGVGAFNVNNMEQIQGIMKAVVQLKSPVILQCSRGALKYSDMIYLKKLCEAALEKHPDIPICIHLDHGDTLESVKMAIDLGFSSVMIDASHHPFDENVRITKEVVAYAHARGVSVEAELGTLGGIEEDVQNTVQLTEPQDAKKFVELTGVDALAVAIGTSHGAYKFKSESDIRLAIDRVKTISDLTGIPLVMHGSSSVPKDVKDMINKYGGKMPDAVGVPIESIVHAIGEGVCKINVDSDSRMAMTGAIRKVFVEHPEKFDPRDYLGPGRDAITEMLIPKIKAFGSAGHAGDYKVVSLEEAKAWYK
#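 40 nM FBPA preincubated 10 min at RT with compound (up to 57.5 uM final), then substrate plus GAPDH/TPI/NAD/arsenate coupling and diaphorase/resazurin added. Fluorescence read after 20 min at RT, 525/598 nm.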
# VACV mCherry inh = qHTS for Stage-Specific Inhibitors of Vaccinia Orthopoxvirus: mCherry Reporter Primary qHTS. AID 720579, 2013. hit rate 0.63% among 310,000. Vaccinia virus mCherry reporter infection, fluorescence. Potency, µM (highest dose often 36.5 µM), without a hit: at the top dose activity change, negative = inhibition, usual class: inhibitors; calls by dose curve; tested in A549 cells; also: nearly all actives have a fitted effect of over 35% in size
# Vaccinia Venus = qHTS for Stage-Specific Inhibitors of Vaccinia Orthopoxvirus: Venus Reporter Primary qHTS. Vaccinia virus Venus reporter expression, fluorescence. Potency, µM (series often up to 36.5 µM), without a hit: top-dose activity change, negative = inhibition, hits mostly inhibitors. hit rate 0.46% among 330,000. AID 720580, 2013; calls by dose curve; tested in A549 cells; also: nearly all actives have a fitted effect of over 30% in size
# Active calls of the source: *; i = inactive; u = inconclusive; x = no result given; ! = a repeat was not active; [ ] = dose if it differs, or a comment. % is scaled to controls: 0 for no effect and ±100 for the full control effect; potency is read from the fitted curve at half-maximal effect.
SMILES,FMDV inh,FBPA Giardia inh,VACV mCherry inh,Vaccinia Venus
NC(CC(=O)Nc1ccc(Oc2cc(F)c(F)cc2Br)cc1)C(=O)O (configuration not stated),-10%,u,x,x
CCc1cccc(CC)c1NC(=S)NCCc1c(C)[nH]c2ccc(C)cc12,4%,-5%,10µM*,16µM*
COc1ccc(CNC(=O)CCc2c(C)nc3c4cccnc4nn3c2C)cc1,-15%,x,-17%,-8%[7.34 µM]
CCOC(=O)c1cccc(NC(=O)C2CCN(S(=O)(=O)c3cccs3)CC2)c1,25µM*,1%,x,x
COc1ccc(CN2CC[C@H]3C=CC[C@@H](C(=O)Nc4ccc(Cl)cc4Cl)[C@H]3C2=O)cc1OC,x,x,-24%,u
c1ccc(-c2ccccc2OCCOCCN2CCc3ccccc3C2)cc1,-30%,-2%,u,-25%
CC(C)c1ccc(CC(=O)N2CCC2(C)C(=O)Nc2cnc3ccccc3c2)cc1 (configuration not stated),u,x,6%,-18%
COC(=O)C1=C(O)/C(=C\c2sccc2C)N=C1C,15%,-7%,i,-7%
COc1nnc(-c2ccc(N3CCCCC3)c(NC(=O)c3ccccc3)c2)c2ccccc12,8.9µM*,x,u,u
Cc1ccc(C(=O)n2c(N)nc3ccccc32)cc1,10µM*,0%,-4%,u
O=C(Nc1ccc(Oc2ccccc2)cc1)C1CCN(c2c3c(nc4ncnn24)CCC3)CC1,8.9µM*,-5%,x,x
O=C(NCc1cccc(Cl)c1)C1CCCN(c2nn3cc(-c4ccc(F)cc4)nc3s2)C1 (configuration not stated),11µM*,x,-23%,-26%
CCOC(=O)Cc1csc(NC(=O)CCc2ccc(S(=O)(=O)N3CCOCC3)cc2)n1,x,-1%,i,-16%
c1ccc(CNc2ncnc3scc(-c4cccs4)c23)nc1,16µM*,-2%,x,x
CCOC(=O)[C@]12Cc3cc(OC)ccc3[C@H]1N(C)C(=O)c1ccccc12,u,x,-15%,-4%
C#CCOCCOCCOCCNc1nc(N2CCN(C(=O)CCCCCCCCCCNC(=O)[C@H](CO)n3cc(CCCSC)nn3)CC2)nc(N2CCN(C(=O)CCCCCCCCCCNC(=O)[C@H](CCCN=C(N)N)n3cc(C[C@@H](C)CC)nn3)CC2)n1,u,x,-19%,11µM*
CCN1CCN(Cc2cc3c(cc2[N+](=O)[O-])OCO3)CC1,-12%,u,x,x
CCNC(=S)NCCC1=c2ccccc2=N/C1=C\c1c(O)n(C)c(=O)n(C)c1=O,40µM*,-29%,x,x
COc1ccccc1NC(=O)CCCCCN1C(=O)c2cccc([N+](=O)[O-])c2C1=O,-10%,7%,x,x
COc1ccc2c(c1)C(c1ccccc1OC)CC(=O)O2 (configuration not stated),x,2%[89.2 µM],x,x
CCN1CCN(Cc2ccc(NC(=O)c3cc(NC(=O)c4cc(-c5ccc(OC)cc5)n[nH]4)cc(OC)c3)cc2C(F)(F)F)CC1,13%,1%,u,10µM*
Cc1ccccc1NC(=O)C1CCN(c2cc(-c3ccccc3)nc3ncnn23)CC1,35µM*,-7%,x,u
O=C(CSc1n[nH]c(-c2cccs2)n1)NCc1cccs1,6%,-14%,x,x
O=C1C(Cl)=C(NC2CCc3ccccc32)C(=O)c2ncccc21 (configuration not stated),x,-27%,x,x
C=C(CN(C)C)C(=O)c1ccc(OC2OC(COC(C)=O)C(OC(C)=O)C(OC(C)=O)C2OC(C)=O)cc1 (configuration not stated),10µM*,x,u,u
SMILES,FMDV inh,FBPA Giardia inh,VACV mCherry inh,Vaccinia Venus
OC(Cc1ccc2ccccc2n1)c1ccccc1 (configuration not stated),x,x,-20%,-7%
CCOC(=O)[C@]12Cc3c(cc(OC)c(OC)c3OC)[C@H]1N(C1CCCCC1)C(=O)c1cc(OC)ccc12,13µM*,x,u,u
O=c1cc(N2CCCCC2)c(-c2ccccc2)nn1Cc1ccccc1Cl,40µM*,-1%,x,u
O=C(NCc1cccc(Cl)c1)C1CCN(c2nn3cc(-c4ccc(F)cc4)nc3s2)CC1,31%,x,-26%,u
CC(C)=NO[C@@H](C)CN1CCCc2nc(C)c(C)cc21,x,-5%[12.9 µM],x,x
O=C(/C=C/c1ccc(F)cc1)NCC1Cc2cccc(-c3ncccn3)c2O1 (configuration not stated),-14%,x,-18%,-8%
OC(c1cc(-c2ccc(C(F)(F)F)cc2)nc(C(F)(F)F)c1)C1CCCCN1 (configuration not stated),u,9%,u,11µM*
O=C(Cc1ccc(OCCCCc2ccccc2)cc1)NO,x,x,-21%,-16%
CSc1ccc(CN2CCC(N3CC(C)OC(C)C3)CC2)cc1 (configuration not stated),-30%,u,-11%,-11%
Cc1ccc2cc(CCNC(=O)c3cccc([N+](=O)[O-])c3)c(=O)[nH]c2c1C,22µM*,18%,-17%,-8%
CCN1C(=O)/C(=C/C=C2\C=CN(CC)c3ccccc32)SC1=S,13µM*,u,-11%,5%
COC(=O)C1OC2(OC1C(=O)OC)c1ccccc1-c1ccccc12 (configuration not stated),-11%,-5%,x,20%
N#C/C(=C/c1ccc(N2CCCCCC2)o1)c1ccc(Cl)cc1,25µM*,u,x,x
COc1cccc(CC(=O)Nc2cccc3ccccc23)c1,-4%,-8%,i,-3%
CCCCCCCCCCCCCCCCOCC(COP(=O)([O-])OCC[N+](C)(C)C)OC (configuration not stated),2%[6.7 µM],2%,-15%[3.33 µM],-6%[3.33 µM]
CC1(C(=O)Nc2ccc3nc[nH]c3c2)CCN1C(=O)Cc1ccc(-c2ccccc2)cc1 (configuration not stated),32µM*,x,i,-22%
c1ccc(-c2csc3ncnc(NCc4ccccn4)c23)cc1,16µM*,u,x,x
O=C(OCn1ncc(Cl)c(Cl)c1=O)c1cccc(C(F)(F)F)c1,14µM*,2%,x,x
COc1cc(/C=C2/C(=O)c3cccc([N+](=O)[O-])c3C2=O)c(Br)cc1O,3.5µM*,-30%,-4%,-16%
c1ccc(-c2csc3ncnc(NCCN4CCOCC4)c23)cc1,22µM*,-1%,-13%,u
CN1CCC(N(C)c2nc(-c3ccc([N+](=O)[O-])cc3)nc3ccccc23)CC1,0%,-5%,u,10µM*
CCOC(=O)[C@]12Cc3cc(OC)ccc3[C@H]1N(C(C)C)C(=O)c1cc(OC)ccc12,16µM*,x,u,u
O=S(=O)(c1ccccc1)N1CCN(c2cc(-c3ccccc3)nc3ncnn23)CC1,u,7%,x,x
COC(=O)C1=C(C(=O)OC)[C@@H]2N(Cc3ccccc3)c3ccccc3[C@@]23C[C@@H](C(=O)OC)N(S(=O)(=O)c2ccc(Br)cc2)C3=N1,x,0%[12.9 µM],x,x

# Assay outcomes: PubChem BioAssay, National Center for Advancing Translational Sciences (NCATS)
